Assay results: PubChem BioAssay AID1159580 (chemical genetic matrix, 2015)
Out of some 5,500 compounds screened, about 2,000 (36%) were called active. Roughly 18% stayed inconclusive and do not appear here. Some of the results follow. Values without a mark were called inactive. Cut-off read from the data, not from the text of the source: active = normalized growth mostly below about 0.91 (no sharp cut-off); inconclusive = no clear call, values can overlap the other calls; inactive = mostly above about 0.92.

Assay: chemical genetic growth profiling, strain panel (AID 1159580);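 note: tested at 20 µM; growth read once vehicle control cultures reached saturation at 30 °C; 1 = growth at the plate median or of vehicle wells; lower values mean less growth of the strain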
Settings: growth OD
[1] = S. cerevisiae deletion strains, locus YHR030C, strain SLT2, hits give low values
[2] = S. cerevisiae deletion strains, locus YJL095W, strain BCK1, hits give low values

Compound: CCCCCCCCCCCC(=O)OCC(COP(=O)(O)OCC(O)COP(=O)(O)OCC(COC(=O)CCCCCCCCCCC)OC(=O)CCCCCCCCCCC)OC(=O)CCCCCCCCCCC (configuration not stated)
- normalized growth (S. cerevisiae deletion strains, locus YBR021W, strain FUR4, hits give low values): 0.99
- normalized growth (S. cerevisiae deletion strains, locus YBR229C, strain ROT2, hits give low values): 0.967
- normalized growth (S. cerevisiae deletion strains, locus YCL029C, strain bik1, hits give low values): 1.01
- normalized growth (S. cerevisiae deletion strains, locus YDL035C, strain GPR1, hits give low values): 0.663 (active)
- normalized growth (S. cerevisiae deletion strains, locus YDL074C, strain BRE1, hits give low values): 0.72 (active)
- normalized growth (S. cerevisiae deletion strains, locus YDL101C, strain DUN1, hits give low values): 0.839 (active)
- normalized growth (S. cerevisiae deletion strains, locus YDL185W, strain tfp1, hits give low values): 0.981
- normalized growth (S. cerevisiae deletion strains, locus YDL192W, strain arf1, hits give low values): 0.972
- normalized growth (S. cerevisiae deletion strains, locus YDR101C, strain arx1, hits give low values): 1.03
- normalized growth (S. cerevisiae deletion strains, locus YDR162C, strain NBP2, hits give low values): 0.55 (active)
- normalized growth (S. cerevisiae deletion strains, locus YDR318W, strain mcm21, hits give low values): 1
- normalized growth (S. cerevisiae deletion strains, locus YDR388W, hits give low values): 1.01
- normalized growth (S. cerevisiae deletion strains, locus YDR502C, strain sam2, hits give low values): 0.978
- normalized growth (S. cerevisiae deletion strains, locus YEL061C, strain CIN8, hits give low values): 0.861 (active)
- normalized growth (S. cerevisiae deletion strains, locus YER110C, hits give low values): 1.03
- normalized growth (S. cerevisiae deletion strains, locus YER155C, strain BEM2, hits give low values): 1.02
- normalized growth (S. cerevisiae deletion strains, locus YER167W, strain BCK2, hits give low values): 0.953
- normalized growth (S. cerevisiae deletion strains, locus YGL078C, strain dbp3, hits give low values): 1.02
- normalized growth (S. cerevisiae deletion strains, locus YGL086W, strain mad1, hits give low values): 0.927 (active)
- normalized growth (S. cerevisiae deletion strains, locus YGL248W, strain PDE1, hits give low values): 0.876 (active)
- normalized growth (S. cerevisiae deletion strains, locus YGR078C, strain PAC10, hits give low values): 0.879
- normalized growth (S. cerevisiae deletion strains, locus YGR135W, strain pre9, hits give low values): 0.923
- normalized growth (S. cerevisiae deletion strains, locus YGR229C, strain SMI1, hits give low values): 0.181 (active)
- normalized growth (S. cerevisiae deletion strains, locus YGR252W, strain gcn5, hits give low values): 0.887
- normalized growth [1]: 0.965
- normalized growth (S. cerevisiae deletion strains, locus YHR079C, strain IRE1 (second series), hits give low values): 1.04
- normalized growth (S. cerevisiae deletion strains, locus YHR094C, strain hxt1, hits give low values): 1.03
- normalized growth (S. cerevisiae deletion strains, locus YHR129C, strain ARP1, hits give low values): 0.902 (active)
- normalized growth (S. cerevisiae deletion strains, locus YHR200W, strain rpn10, hits give low values): 0.995
- normalized growth (S. cerevisiae deletion strains, locus YIL066C, strain RNR3, hits give low values): 0.633 (active)
- normalized growth (S. cerevisiae deletion strains, locus YIL073C, strain SPO22, hits give low values): 0.524 (active)
- normalized growth (S. cerevisiae deletion strains, locus YIL125W, strain kgd1, hits give low values): 1.03
- normalized growth (S. cerevisiae deletion strains, locus YIR030C, strain dcg1, hits give low values): 1.03
- normalized growth [2]: 0.816
- normalized growth (S. cerevisiae deletion strains, locus YJL134W, strain LCB3, hits give low values): 0.975
- normalized growth (S. cerevisiae deletion strains, locus YJL168C, strain set2, hits give low values): 1
- normalized growth (S. cerevisiae deletion strains, locus YJL187C, strain SWE1 (second series), hits give low values): 0.703 (active)
- normalized growth (S. cerevisiae deletion strains, locus YJR043C, strain POL32, hits give low values): 0.632 (active)
- normalized growth (S. cerevisiae deletion strains, locus YKL009W, strain mrt4, hits give low values): 1.09
- normalized growth (S. cerevisiae deletion strains, locus YKL068W, hits give low values): 1.03
- normalized growth (S. cerevisiae deletion strains, locus YKL085W, strain MDH1 (second series), hits give low values): 1.01
- normalized growth (S. cerevisiae deletion strains, locus YKL085W, strain MDH1, hits give low values): 1.01
- normalized growth (S. cerevisiae deletion strains, locus YKL190W, strain CNB1, hits give low values): 0.682 (active)
- normalized growth (S. cerevisiae deletion strains, locus YKR001C, strain vps1, hits give low values): 0.986
- normalized growth (S. cerevisiae deletion strains, locus YLR039C, strain RIC1, hits give low values): 0.671 (active)
- normalized growth (S. cerevisiae deletion strains, locus YLR058C, strain SHM2, hits give low values): 0.811 (active)
- normalized growth (S. cerevisiae deletion strains, locus YLR102C, strain apc9, hits give low values): 1.02
- normalized growth (S. cerevisiae deletion strains, locus YLR262C, strain YPT6, hits give low values): 0.798
- normalized growth (S. cerevisiae deletion strains, locus YLR268W, strain sec22, hits give low values): 0.937
- normalized growth (S. cerevisiae deletion strains, locus YLR330W, strain CHS5, hits give low values): 0.964
- normalized growth (S. cerevisiae deletion strains, locus YLR342W, strain FKS1 (second series), hits give low values): 0.549 (active)
- normalized growth (S. cerevisiae deletion strains, locus YLR371W, strain rom2, hits give low values): 0.971
- normalized growth (S. cerevisiae deletion strains, locus YLR418C, strain cdc73, hits give low values): 0.765 (active)
- normalized growth (S. cerevisiae deletion strains, locus YML016C, strain PPZ1, hits give low values): 0.792 (active)
- normalized growth (S. cerevisiae deletion strains, locus YML032C, strain rad52, hits give low values): 1.03
- normalized growth (S. cerevisiae deletion strains, locus YML124C, strain tub3, hits give low values): 1.02
- normalized growth (S. cerevisiae deletion strains, locus YMR078C, strain ctf18, hits give low values): 1.02
- normalized growth (S. cerevisiae deletion strains, locus YMR223W, strain ubp8, hits give low values): 0.962
- normalized growth (S. cerevisiae deletion strains, locus YMR263W, strain SAP30, hits give low values): 0.923
- normalized growth (S. cerevisiae deletion strains, locus YMR307W, strain GAS1, hits give low values): 0.475 (active)
- normalized growth (S. cerevisiae deletion strains, locus YNL067W, strain RPL9B, hits give low values): 0.891
- normalized growth (S. cerevisiae deletion strains, locus YNL128W, strain TEP1, hits give low values): 0.589 (active)
- normalized growth (S. cerevisiae deletion strains, locus YNL233W, strain BNI4, hits give low values): 0.91
- normalized growth (S. cerevisiae deletion strains, locus YNL250W, strain rad50, hits give low values): 1.02
- normalized growth (S. cerevisiae deletion strains, locus YNL271C, strain bni1, hits give low values): 1
- normalized growth (S. cerevisiae deletion strains, locus YNL298W, strain CLA4, hits give low values): 1.01
- normalized growth (S. cerevisiae deletion strains, locus YNL307C, strain MCK1, hits give low values): 1.02
- normalized growth (S. cerevisiae deletion strains, locus YNL322C, strain KRE1, hits give low values): 0.715 (active)
- normalized growth (S. cerevisiae deletion strains, locus YNR052C, strain pop2, hits give low values): 0.975
- normalized growth (S. cerevisiae deletion strains, locus YOL006C, strain TOP1, hits give low values): 0.29 (active)
- normalized growth (S. cerevisiae deletion strains, locus YOL012C, strain htz1): 0.377
- normalized growth (S. cerevisiae deletion strains, locus YOL147C, strain pex11, hits give low values): 1.02
- normalized growth (S. cerevisiae deletion strains, locus YOR061W, strain CKA2, hits give low values): 0.803 (active)
- normalized growth (S. cerevisiae deletion strains, locus YOR069W, strain VPS5, hits give low values): 0.951
- normalized growth (S. cerevisiae deletion strains, locus YOR136W, strain idh2, hits give low values): 1.01
- normalized growth (S. cerevisiae deletion strains, locus YOR144C, strain elg1, hits give low values): 1.01
- normalized growth (S. cerevisiae deletion strains, locus YOR184W, strain ser1, hits give low values): 0.926
- normalized growth (S. cerevisiae deletion strains, locus YOR316C, strain cot1, hits give low values): 1.02
- normalized growth (S. cerevisiae deletion strains, locus YPR119W, strain clb2, hits give low values): 1.03
- normalized growth (S. cerevisiae deletion strains, locus YPR141C, strain kar3, hits give low values): 1.02
- normalized growth (S. cerevisiae deletion strains, locus YPR163C, strain tif3, hits give low values): 1.02
- normalized growth (S. cerevisiae deletion strains, locus YPR167C, strain met16, hits give low values): 1.02
- normalized growth (S. cerevisiae deletion strains, strain wtn01, hits give low values): 0.947
- normalized growth (S. cerevisiae strains, strain wild type, hits give low values): 0.56 (active)

Compound: CCCCCCCCCCCCCCCC(=O)OCC(O)CO (configuration not stated)
- normalized growth [1]: 1
- normalized growth (S. cerevisiae deletion strains, locus YHR079C, strain IRE1, hits give low values): 0.99
- normalized growth [2]: 0.967
- normalized growth (S. cerevisiae deletion strains, locus YJR066W, strain TOR1, hits give low values): 0.936
- normalized growth (S. cerevisiae deletion strains, locus YLR113W, strain HOG1, hits give low values): 1
- normalized growth (S. cerevisiae deletion strains, locus YNL183C, strain NPR1, hits give low values): 0.93
- normalized growth (S. cerevisiae deletion strains, locus YOR231W, strain MKK1, hits give low values): 1.01
- normalized growth (S. cerevisiae deletion strains, locus YPL256C, strain CLN2, hits give low values): 1.02
